Screening results: PubChem, several laboratories
Most compounds without a hit are left out; they make up all but 32% or so of the library.
CYP2C19 inh: inhibitors of human CYP2C19; inhibition, % at 5 µM; actives 21% (n = 96,000); AID 778; CYP2C19 Supersomes, luciferin-H EGE luminescence, 30 min;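 active = CYP2C19 inhibition above a set limit at 5 µM in the primary screen, cut at about 50% in these data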;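 also: plate controls were negative control wells for no effect and 2.5 mM tranylcypromine positive control for full effect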
Target sequence (P33261 whole entry, looked up): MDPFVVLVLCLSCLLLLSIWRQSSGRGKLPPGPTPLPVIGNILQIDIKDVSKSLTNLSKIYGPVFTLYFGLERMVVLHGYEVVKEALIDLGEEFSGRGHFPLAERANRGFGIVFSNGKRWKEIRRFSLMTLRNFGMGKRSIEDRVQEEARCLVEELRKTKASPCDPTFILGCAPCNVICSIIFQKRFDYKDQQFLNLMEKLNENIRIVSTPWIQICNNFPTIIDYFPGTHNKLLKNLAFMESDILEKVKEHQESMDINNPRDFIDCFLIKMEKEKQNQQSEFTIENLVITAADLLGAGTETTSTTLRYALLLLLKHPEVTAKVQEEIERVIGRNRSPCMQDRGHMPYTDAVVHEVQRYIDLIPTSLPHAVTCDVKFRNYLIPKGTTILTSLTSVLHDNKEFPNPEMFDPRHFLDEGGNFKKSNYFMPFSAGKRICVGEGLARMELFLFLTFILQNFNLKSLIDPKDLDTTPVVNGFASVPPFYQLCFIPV
CYP2C9 act: activators of human CYP2C9; P11712; recombinant CYP2C9, luciferin-H conversion, luminescence; hits give high values; factor 1 = untreated enzyme, 0 = blocked; activation factor at 5 µM; actives 1.4% (n = 96,000); AID 1024;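 active = activation factor of 2 or more for CYP2C9 at a 5 µM dose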;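 also: 0 = sulfaphenazole-blocked wells and 1 = vehicle-only wells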
PostGolgi ctrl: growth of the yeast control strain, post-Golgi counter-screen; efflux-deficient yeast background strain, growth absorbance A615, 16 h; inhibition, % at 10 µM; actives 5% (n = 98,000)
CYP2C19 activ: activators of human cytochrome P450 2C19 | activation factor at 5 µM | recombinant CYP2C19, luciferin-H EGE luminescence; hits give high values; 0 = fully inhibited enzyme, 1 = untreated enzyme | 96,000 tested, under 10 active | AID 1025 | P33261;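 active = activation factor of at least 2 at 5 µM in the primary screen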;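 also: 0 = wells with 2.5 mM tranylcypromine and 1 = vehicle-only wells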
PostGolgi yeast: growth inhibition of a yeast mutant, post-Golgi transport screen. post-Golgi transport phenotypic cell assay. inhibition, % at 10 µM. actives 0.9% (n = 98,000). AID 739;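 also: yeast cells grown in 1536-well plates; yeast grown about 18 h at 30C before absorbance read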
CYP2C9 inh: blocks human cytochrome P450 2C9. CYP2C9 Supersomes, luciferin-H conversion, luminescence. actives 20% (n = 96,000). inhibition, % at 5 µM. P11712. AID 777;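 active = blocking of liver enzyme CYP2C9 beyond about 50% at 5 µM, limit read from the data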
The depositor's hits bear a star; x = no result given. Rule as the data show it, unless noted: active = inhibition above about 30%; inactive = the rest.

SMILES	CYP2C19 inh	CYP2C9 act	PostGolgi ctrl	CYP2C19 activ	PostGolgi yeast	CYP2C9 inh
Clc1cccc(-c2nnc(-c3ccccc3)o2)c1	22	1	-7	0.8	1	4
O=C(CN1CCN(c2ccccc2)CC1)Nc1cccc(C(F)(F)F)c1	27	0.7	1	0.7	-13	29
O=c1cc(O)c2c(=O)[nH]c(=O)n(-c3ccccc3)c2[nH]1	-5	0.9	1	1.1	5	8
COCC(N)(c1ccccc1)c1nc2ccccc2n1C (configuration not stated)	52*	1	-6	0.5	4	2
O=c1c2ccccc2c(/C=N/c2ncn[nH]2)c(O)n1Cc1ccccc1	-3	0.9	30*	1	3	11
Nc1ccc(Sc2cnn(-c3ccccc3)c(=O)c2Cl)cc1	99*	0.1	40*	0	9	91*
COc1ccc(-c2cn3c4c(sc3n2)CCCC4)cc1	86*	0.2	17	0.1	-9	78*
Cc1cc(C)n(-c2nc3c(c(=O)[nH]c(=O)n3C)n2Cc2ccccc2)n1	-7	1.1	12	1.1	-4	-9
CCCn1c(SCC(=O)NC)nnc1C(C)C	-2	1.2	11	1	7	-20
Cc1cc2ccccn2c1C(=O)c1nc(N2CCOCC2)ncc1Cl	46	1	8	0.5	-5	-2
Cn1nc(C(=O)NCc2ccccc2)c2ccccc2c1=O	58*	0.8	-8	0.4	12	24
Cc1nn(C)c(C)c1S(=O)(=O)N(CC(=O)NC1CCCCCC1)c1ccc(C(C)C)cc1	10	0.9	-7	0.9	-19	6
CCn1c(CCCNC(=O)c2cccs2)nc2ccccc21	76*	1.6	15	0.2	-1	-59
O=C(C(Cc1ccccc1)NS(=O)(=O)c1cccc2cccnc12)N1CCc2ccccc21 (configuration not stated)	13	0.7	12	0.9	5	31
COc1ccc(OC)c(NC(=O)C2CCN(c3nc(C)cc(C)n3)CC2)c1	13	1.3	37*	0.9	1	-33
CCC(=O)N(C)/C=C1\Sc2ccccc2C1=O	20	0.9	10	0.8	9	10
CCOc1cccc2cc(C(=O)NCc3cccnc3)c(=O)oc12	-10	1.1	6	1.1	-6	-7
O=C(NCCNC(=O)c1cc(OCC(F)(F)F)ccc1OCC(F)(F)F)Nc1cccc(C(F)(F)F)c1	41	0.3	6	0.6	-6	67*
CCn1c(SCC(=O)Nc2ccc3c(c2)OCO3)nnc1-c1ccccc1O	76*	0.2	-5	0.2	-3	79*
COc1ccc(Cl)cc1NC(=O)CCN1CCN(c2ccccc2C)CC1	0	1	16	1	2	0
CC(Cc1ccccc1)NC(=O)CSc1nc2nc3c(cc2c(=O)n1-c1ccccc1)COC(C)(C)C3 (configuration not stated)	0	0.9	0	1	-4	8
Cc1cccc(C)c1OCC(=O)Nc1ncn[nH]1	63*	1	-9	0.4	8	1
c1ccc(-c2ccccc2-c2nc(-c3ccncc3)no2)cc1	91*	0.3	56*	0.1	17	74*
Cc1cccc(C(=O)Oc2ccccc2-c2nnco2)c1	2	1.1	22	1	-6	-15
O=S(=O)(c1ccc(Br)s1)n1cccn1	7	1.5	8	0.9	-7	-52
SMILES	CYP2C19 inh	CYP2C9 act	PostGolgi ctrl	CYP2C19 activ	PostGolgi yeast	CYP2C9 inh
O=C(c1ccc2c(=O)n(Cc3ccc4c(c3)OCO4)c(=S)[nH]c2c1)N1CCCCC1	10	0.9	4	0.9	-5	6
O=S(=O)(NCc1ccccc1)c1cccs1	51*	0.9	10	0.5	-9	7
COc1ccc(NC(=O)c2cccnc2N2CCCCC2)cc1	x	x	9	x	7	x
COC(=O)C(C#N)c1nc2ccccc2nc1N1CCN(Cc2ccc3c(c2)OCO3)CC1 (configuration not stated)	50*	0.5	x	0.5	x	47
O=C(COC(=O)c1ccccn1)Nc1cccc(Cl)c1	30	0.9	-7	0.7	-3	14
O=C(c1ccc(F)cc1)N1CCN(Cc2ccccc2Br)CC1	98*	0.3	1	0	3	69*
O=C(Nc1nccs1)C1CCCN1S(=O)(=O)c1ccc(F)cc1 (configuration not stated)	39	0.4	4	0.6	-3	62*
CC(=O)c1cccc(NS(=O)(=O)N(C)C)c1	-12	1.2	-3	1.1	-5	-18
CCOC(=O)c1ccc(-n2c(=S)sc3c(=O)[nH]c(C)nc32)cc1	6	1.1	1	0.9	-2	-14
O=C(N/N=C/c1c[nH]c2ccc(Br)cc12)c1ccn(Cc2ccc(Cl)cc2)n1	30	0.5	57*	0.7	3	48
C=CCNc1nc(-c2cccc(OC)c2O)nc2ccccc12	-6	1.3	17	1.1	-3	-28
O=C(CSC1=NCCS1)N1CCOCC1	8	0.7	-10	0.9	-3	30
O=C1NC(=O)c2cc(NC(=O)C3CCCCC3)ccc21	3	1	4	1	2	-3
O=C(Nc1ccccc1)c1ccccc1O	19	0.8	12	0.8	0	24
O=C(c1ccc(Cl)cc1)c1cnc(-c2ccc(Cl)cc2)s1	64*	1.1	6	0.4	-9	-6
COc1cc(CC(=O)NCCc2ccc(OCc3ccccc3)cc2)c([N+](=O)[O-])cc1OC	61*	0.5	1	0.4	-2	49
CCOC(=O)c1ccc(S(=O)(=O)N2CCN(C)CC2)cc1	2	1	-3	1	-5	-4
O=C(CSc1ccc2nnc(-c3ccccn3)n2n1)Nc1ccc2c(c1)OCCO2	27	0.3	0	0.7	0	66*
COc1ccccc1N1CCN(C(c2cccs2)c2nnnn2C2CCCC2)CC1 (configuration not stated)	94*	0.1	17	0.1	2	88*
C=CCn1c(SCC(=O)N2CCc3ccccc3C2)nc2ccccc2c1=O	74*	0.1	49*	0.3	-6	95*
O=S(=O)(c1cccs1)N1CN(Cc2ccccc2)c2nc3ccccc3nc21	-12	1	12	1.1	1	1
